# Measured values published in PubChem BioAssay (NCATS).
# Records with an inconclusive call do not appear. Where a call stands in place of a potency, no number is given. The source made the active and inactive calls. Unless noted, the call rests on the fitted dose curve; in most records, active means well fitted curve in the direction sought with a large enough effect; inconclusive means small, poorly fitted or top-dose-only effect, or another doubt; inactive means no such curve, though single readings can be large; an effect the other way counts as inactive or inconclusive.
# What was measured:
# [1] = P-glycoprotein substrates identified in KB-8-5-11 adenocarcinoma cell line, qHTS therapeutic library screen (AID 1346987); further: nearly all actives have a fitted effect of over 65% in size; further: potency means the concentration at half of the fitted maximal effect
# Outline: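 P-gp-mediated resistance screen: KB-8-5-11 cells treated 72 h with compounds in dose-response. CellTiter-Glo viability.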
# [2] = Natriuretic polypeptide receptor (hNpr1) antagonism - Pilot counterscreen GloSensor control cell line (AID 1347045; calls by dose curve; further: potency means the concentration at half of the fitted maximal effect)
# Outline: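 This counterscreen uses HEK293 cells expressing the GIP/pGS-40F cGMP biosensor. Compound-treated cells are challenged with 50 uM sodium nitroprusside, and the luciferase signal is compared before and after stimulation.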
# [3] = molecular target: Atrial natriuretic peptide receptor 1 (Homo sapiens) (UniProt P16066); assay: Natriuretic polypeptide receptor (hNpr1) antagonism - Pilot screen (AID 1347049; calls by dose curve;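 further: agonist-evoked cGMP luminescence read 20 min after hNppA addition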; further: potency means the concentration at half of the fitted maximal effect)
# Chain of Atrial natriuretic peptide receptor 1 (Homo sapiens) (P16066 whole entry, looked up): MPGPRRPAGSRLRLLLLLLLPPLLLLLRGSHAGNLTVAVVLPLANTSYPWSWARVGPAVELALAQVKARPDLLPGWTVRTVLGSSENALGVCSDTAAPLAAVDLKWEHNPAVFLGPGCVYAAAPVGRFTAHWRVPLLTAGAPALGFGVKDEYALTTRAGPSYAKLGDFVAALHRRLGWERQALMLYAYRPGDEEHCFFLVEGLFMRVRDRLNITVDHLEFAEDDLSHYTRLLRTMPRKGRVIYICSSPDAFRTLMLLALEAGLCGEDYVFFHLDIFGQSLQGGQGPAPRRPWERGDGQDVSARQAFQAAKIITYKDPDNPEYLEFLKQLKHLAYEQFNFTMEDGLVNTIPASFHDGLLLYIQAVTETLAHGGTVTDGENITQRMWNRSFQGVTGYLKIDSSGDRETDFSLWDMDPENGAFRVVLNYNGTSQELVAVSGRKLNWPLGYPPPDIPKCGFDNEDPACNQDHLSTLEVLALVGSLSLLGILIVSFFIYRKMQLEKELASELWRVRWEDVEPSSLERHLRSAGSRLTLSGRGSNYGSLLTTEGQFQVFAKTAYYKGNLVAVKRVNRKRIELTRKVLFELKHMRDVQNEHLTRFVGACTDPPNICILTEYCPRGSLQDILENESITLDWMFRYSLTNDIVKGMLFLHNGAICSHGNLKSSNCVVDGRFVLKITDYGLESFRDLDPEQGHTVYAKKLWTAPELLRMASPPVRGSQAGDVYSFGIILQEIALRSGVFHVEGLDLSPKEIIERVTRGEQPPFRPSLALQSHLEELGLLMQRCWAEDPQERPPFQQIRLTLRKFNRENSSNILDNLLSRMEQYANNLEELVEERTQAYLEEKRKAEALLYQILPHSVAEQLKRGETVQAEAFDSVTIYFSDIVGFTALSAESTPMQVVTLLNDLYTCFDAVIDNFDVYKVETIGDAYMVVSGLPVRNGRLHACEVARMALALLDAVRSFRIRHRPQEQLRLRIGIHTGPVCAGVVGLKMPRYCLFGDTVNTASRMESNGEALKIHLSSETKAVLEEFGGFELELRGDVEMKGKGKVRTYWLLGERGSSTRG
# Outline: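 HEK293 cells expressing hNpr1 and GloSensor cGMP luciferase, 1500/well, loaded with 2% GloSensor reagent 2 h, compound 30 min at room temperature; luminescence read before and 20 min after 0.1 nM hNppA stimulation.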
# [4] = molecular target: Atrial natriuretic peptide receptor 2 (Homo sapiens) (UniProt P20594); assay: Natriuretic polypeptide receptor (hNpr2) antagonism - Pilot subtype selectivity assay (AID 1347050; calls by dose curve; further: potency means the concentration at half of the fitted maximal effect)
# Chain of Atrial natriuretic peptide receptor 2 (Homo sapiens) (P20594 whole entry, looked up): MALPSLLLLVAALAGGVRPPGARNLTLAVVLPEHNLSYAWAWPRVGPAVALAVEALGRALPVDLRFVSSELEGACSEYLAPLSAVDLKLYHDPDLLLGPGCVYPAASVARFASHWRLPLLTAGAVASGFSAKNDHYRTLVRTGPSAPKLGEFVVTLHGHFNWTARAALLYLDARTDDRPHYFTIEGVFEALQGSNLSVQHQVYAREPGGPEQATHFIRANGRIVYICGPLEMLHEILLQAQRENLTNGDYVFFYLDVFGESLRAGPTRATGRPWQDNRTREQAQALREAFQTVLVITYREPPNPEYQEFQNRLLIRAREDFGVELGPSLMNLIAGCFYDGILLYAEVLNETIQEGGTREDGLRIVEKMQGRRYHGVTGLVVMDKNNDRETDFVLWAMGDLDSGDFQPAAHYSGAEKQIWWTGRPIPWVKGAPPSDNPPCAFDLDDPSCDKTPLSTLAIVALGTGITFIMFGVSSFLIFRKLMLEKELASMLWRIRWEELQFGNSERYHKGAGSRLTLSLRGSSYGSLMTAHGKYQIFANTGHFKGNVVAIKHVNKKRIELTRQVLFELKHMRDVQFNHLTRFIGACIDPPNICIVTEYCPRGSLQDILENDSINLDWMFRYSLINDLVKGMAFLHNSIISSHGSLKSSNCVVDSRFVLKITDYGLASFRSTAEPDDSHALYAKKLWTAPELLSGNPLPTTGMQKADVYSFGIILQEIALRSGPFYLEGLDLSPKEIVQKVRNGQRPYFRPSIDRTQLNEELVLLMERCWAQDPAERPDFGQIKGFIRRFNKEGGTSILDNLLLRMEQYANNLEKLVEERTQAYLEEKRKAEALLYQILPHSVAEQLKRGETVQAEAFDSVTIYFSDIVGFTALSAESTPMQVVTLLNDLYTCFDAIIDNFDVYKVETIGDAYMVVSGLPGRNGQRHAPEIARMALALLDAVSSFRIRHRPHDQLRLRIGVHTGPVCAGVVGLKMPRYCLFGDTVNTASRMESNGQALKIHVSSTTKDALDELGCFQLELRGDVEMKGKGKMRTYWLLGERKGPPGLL
# Outline: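 HEK293 cells expressing hNpr2 and a GloSensor cGMP luciferase sensor, 1500/well, preloaded 2 h with 2% GloSensor reagent, compound 30 min, then 1 nM hNppC for 20 min. Antagonism from luminescence after versus baseline pre-read; LOPAC in 1:5 titrations.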
# [5] = NS1 protein of Zika virus - qHTS assay to identify small molecule inhibitors in human HEK 293 cells (AID 1347053); further: series mostly up to about 46 µM; nearly all actives have a fitted effect of over 55% in size
# Outline: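 HEK 293 cells pretreated with compound for 1 h, then infected with ZIKV MR766 (MOI 0.5) for 24 h at 37 C. NS1 detected by TR-FRET with two anti-NS1 antibodies; normalized to uninfected (0%) and infected (100%) wells.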
# [6] = molecular target: T1, Tyrosine-protein phosphatase non-receptor type substrate 1 (Homo sapiens) + Leukocyte surface antigen CD47 (Homo sapiens) (UniProt P78324+Q08722); assay: CD47-SIRPalpha protein protein interaction - HTRF assay qHTS validation (AID 1347058; active means well fitted curve in the direction sought with a large enough effect in the signal ratio, not every such curve was filed as active; the % refers to the signal ratio;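 further: recombinant soluble extracellular CD47 with His tag and biotinylated SIRPalpha domains; series mostly up to about 38 µM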)
# T1 sequence (P78324 whole entry, looked up, the tested form may be a part): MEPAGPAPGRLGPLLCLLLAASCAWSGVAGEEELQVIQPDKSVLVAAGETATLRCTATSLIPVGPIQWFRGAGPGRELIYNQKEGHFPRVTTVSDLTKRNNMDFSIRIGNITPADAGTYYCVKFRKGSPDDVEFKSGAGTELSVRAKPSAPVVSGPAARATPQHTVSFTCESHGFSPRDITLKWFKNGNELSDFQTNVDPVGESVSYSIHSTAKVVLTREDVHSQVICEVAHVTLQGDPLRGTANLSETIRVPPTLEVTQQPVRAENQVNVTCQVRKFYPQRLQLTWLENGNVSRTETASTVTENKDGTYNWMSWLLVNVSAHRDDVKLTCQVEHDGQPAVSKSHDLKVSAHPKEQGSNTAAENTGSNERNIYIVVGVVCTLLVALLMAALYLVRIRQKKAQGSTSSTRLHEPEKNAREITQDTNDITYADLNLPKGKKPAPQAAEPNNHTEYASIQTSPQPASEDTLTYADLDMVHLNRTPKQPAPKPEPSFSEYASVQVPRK
# T1 sequence (Q08722 whole entry, looked up, the tested form may be a part): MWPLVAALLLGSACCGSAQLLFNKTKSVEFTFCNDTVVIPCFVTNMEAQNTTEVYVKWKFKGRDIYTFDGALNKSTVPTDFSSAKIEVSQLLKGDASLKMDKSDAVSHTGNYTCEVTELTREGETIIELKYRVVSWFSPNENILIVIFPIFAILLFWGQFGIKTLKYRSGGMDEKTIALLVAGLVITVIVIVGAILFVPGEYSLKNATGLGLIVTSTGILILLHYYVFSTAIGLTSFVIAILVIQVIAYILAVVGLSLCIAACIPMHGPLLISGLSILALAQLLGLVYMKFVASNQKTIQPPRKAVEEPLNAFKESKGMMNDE
# Outline: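 TR-FRET read (Ch1/Ch2 ratio) of soluble extracellular CD47 and Avi-biotinylated SIRPalpha domains in PBS pH 7.4 with 0.05% IGEPAL; 7-point compound titration. Sequential 30 min room-temperature steps; non-biotinylated SIRPalpha as control inhibitor.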
# [7] = molecular target: T1, Tyrosine-protein phosphatase non-receptor type substrate 1 (Homo sapiens) + Leukocyte surface antigen CD47 (Homo sapiens); assay: CD47-SIRPalpha protein protein interaction - Alpha assay qHTS validation (AID 1347059);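 further: bead proximity luminescence from CD47 binding SIRPalpha after compound preincubation with SIRPalpha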
# Outline: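 Biotinylated Avi-tagged SIRPalpha (25 nM) preincubated 30 min with compound, then His-tagged CD47 (12.5 nM) added 30 min; AlphaScreen with Ni-NTA acceptor and streptavidin donor beads. PBS pH 7.4, 0.05% IGEPAL, room temperature; 7-point titrations.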
# [8] = molecular target: Parathyroid hormone/parathyroid hormone-related peptide receptor (Homo sapiens) (UniProt Q03431); assay: qHTS for PTHR1 Agonists: Optimization Screen against the NCGC LOPAC library (AID 1347079);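 further: GloSensor cAMP luminescence in HEK-293 GP2 cells expressing human PTHR1 with IBMX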
# Chain of Parathyroid hormone/parathyroid hormone-related peptide receptor (Homo sapiens) (Q03431 whole entry, looked up): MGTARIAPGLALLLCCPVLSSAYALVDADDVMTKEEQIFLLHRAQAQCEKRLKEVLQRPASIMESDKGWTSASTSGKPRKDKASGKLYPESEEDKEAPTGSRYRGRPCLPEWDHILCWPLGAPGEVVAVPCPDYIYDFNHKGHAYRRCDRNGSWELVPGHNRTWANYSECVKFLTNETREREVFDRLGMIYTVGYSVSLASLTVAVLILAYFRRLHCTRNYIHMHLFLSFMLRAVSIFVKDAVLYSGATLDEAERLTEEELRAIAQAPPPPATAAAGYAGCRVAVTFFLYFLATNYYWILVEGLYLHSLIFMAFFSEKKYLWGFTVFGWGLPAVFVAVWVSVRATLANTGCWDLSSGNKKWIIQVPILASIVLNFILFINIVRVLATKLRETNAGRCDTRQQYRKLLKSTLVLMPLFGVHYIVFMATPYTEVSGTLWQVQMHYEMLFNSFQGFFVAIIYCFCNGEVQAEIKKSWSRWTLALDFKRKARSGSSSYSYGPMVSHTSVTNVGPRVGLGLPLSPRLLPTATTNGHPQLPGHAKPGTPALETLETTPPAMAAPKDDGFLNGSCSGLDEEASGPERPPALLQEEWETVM
# Outline: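 Compounds were tested across a qHTS titration. PTHR1-expressing GP2 cells report cAMP rises via GloSensor luminescence after 1 hr compound exposure at 37C with IBMX present.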
# [9] = qHTS for Inhibitors of the Functional Ribonucleoprotein Complex (vRNP) of Lassa (LASV) Arenavirus: LASV Primary Screen - GLuc reporter signal (AID 1347082; calls by dose curve; tested in HEK293 reporter line; further: nearly all actives have a fitted effect of over 60% in size; further: potency means the concentration at half of the fitted maximal effect)
# [10] = qHTS for Inhibitors of the Functional Ribonucleoprotein Complex (vRNP) of Lassa (LASV) Arenavirus: Viability assay - alamar blue signal for LASV Primary Screen (AID 1347083; calls by dose curve; tested in HEK293 reporter line; further: nearly all actives have a fitted effect of over 80% in size; further: potency means the concentration at half of the fitted maximal effect)
# [11] = qHTS for Inhibitors of the Functional Ribonucleoprotein Complex (vRNP) of Lymphocytic Choriomeningitis Arenaviruses (LCMV): Viability assay - alamar blue signal for LCMV Primary Screen (AID 1347085; calls by dose curve; tested in HEK293 reporter line; further: nearly all actives have a fitted effect of over 80% in size; further: potency means the concentration at half of the fitted maximal effect)
# [12] = molecular target: Nucleoprotein (Lymphocytic choriomeningitis virus (strain Armstrong)) (UniProt P09992); assay: qHTS for Inhibitors of the Functional Ribonucleoprotein Complex (vRNP) of Lymphocytic Choriomeningitis Arenaviruses (LCMV): LCMV Primary Screen - GLuc reporter signal (AID 1347086; calls by dose curve; further: series mostly up to about 57 µM; nearly all actives have a fitted effect of over 70% in size)
# Chain of Nucleoprotein (Lymphocytic choriomeningitis virus (strain Armstrong)) (P09992 whole entry, looked up): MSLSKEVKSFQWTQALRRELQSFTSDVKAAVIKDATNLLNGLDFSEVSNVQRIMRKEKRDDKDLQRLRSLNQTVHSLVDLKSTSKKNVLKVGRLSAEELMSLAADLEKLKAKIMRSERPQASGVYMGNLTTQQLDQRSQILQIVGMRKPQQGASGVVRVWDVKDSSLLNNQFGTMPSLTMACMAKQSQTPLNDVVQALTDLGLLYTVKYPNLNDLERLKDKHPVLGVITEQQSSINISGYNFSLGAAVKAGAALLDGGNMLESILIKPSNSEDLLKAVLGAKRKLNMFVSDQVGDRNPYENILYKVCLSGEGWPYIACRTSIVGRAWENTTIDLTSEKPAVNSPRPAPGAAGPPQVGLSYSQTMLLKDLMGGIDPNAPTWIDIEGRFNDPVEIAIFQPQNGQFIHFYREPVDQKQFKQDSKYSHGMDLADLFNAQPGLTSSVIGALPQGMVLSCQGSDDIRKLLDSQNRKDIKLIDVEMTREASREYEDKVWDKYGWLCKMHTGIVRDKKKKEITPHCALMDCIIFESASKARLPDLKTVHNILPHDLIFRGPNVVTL
# [13] = molecular target: T1, Tyrosine-protein phosphatase non-receptor type substrate 1 (Homo sapiens) + Leukocyte surface antigen CD47 (Homo sapiens); assay: CD47-SIRPalpha protein protein interaction - LANCE assay qHTS validation (AID 1347057; active means well fitted curve in the direction sought with a large enough effect in the signal ratio, with a control signal flat, not every such curve was filed as active; the % refers to the signal ratio; further: series mostly up to about 38 µM)
# Outline: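 First, His-tagged CD47 and Eu-labelled anti-His antibody met the compound for 30 min; next, site-specifically biotinylated SIRPalpha was added for 30 min; finally streptavidin-APC was added before reading the TR-FRET ratio.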
# [14] = P-glycoprotein substrates identified in KB-3-1 adenocarcinoma cell line, qHTS therapeutic library screen (AID 1346986); further: nearly all actives have a fitted effect of over 60% in size;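 further: potency means the concentration at half of the fitted maximal effect; potency is for cytotoxicity meaning loss of cell viability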
# Outline: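 Compounds were tested in dose-response against KB-3-1 and KB-8-5-11 cells at 37 degree C for 72 h, and viability was measured by luminescence. AC50 values came from curve fitting with class-based activity calls.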
# [15] = Identifying Small Molecule Inhibitors of Pancreatic Cancer Stem Cells (SN12C, Adherent) (AID 1259358);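 further: potency means the concentration at half of the fitted maximal effect; cell survival measured after 48 h of compound exposure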
# Outline: (§1)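 Monolayer and spheroid cultures are compared. Spheroids form over 14 days in stem cell medium on hydrogel-coated low-attachment plates, then are exposed to compound for 48 h before CellTiter-Glo luminescence.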
# [16] = Identifying Small Molecule Inhibitors of Pancreatic Cancer Stem Cells (A278, Adherent) (AID 1259361);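 further: viability read after 48 h compound exposure; nearly all actives have a fitted effect of over 35% in size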
# Outline: as §1
# [17] = Identifying Small Molecule Inhibitors of Pancreatic Cancer Stem Cells (Panc1, Adherent) (AID 1259362); conditions: Potency: viability; further: potency means the concentration at half of the fitted maximal effect
# Outline: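 Pre-formed 14-day tumor spheroids or adherent cells dosed and incubated 48 h, 37C, 5% CO2. Viability assessed by CellTiter-Glo.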
# [18] = Identifying Small Molecule Inhibitors of Pancreatic Cancer Stem Cells (Panc1, Spheroid) (AID 1259359); conditions: Panc1 spheroid cancer stem cell viability;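 further: potency means the concentration at half of the fitted maximal effect; compound exposure lasted 48 h before reading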
# Outline: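 Luminescent ATP readout (CellTiter-Glo) quantifies surviving cells after a 48 h drug incubation. Normalization uses DMSO wells as no inhibition and media-only wells as full inhibition; bortezomib served as positive control.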
# [19] = Identifying Small Molecule Inhibitors of Pancreatic Cancer Stem Cells (SN12C, Spheroid) (AID 1259360); conditions: Potency: SN12C spheroid viability; further: potency means the concentration at half of the fitted maximal effect
# Outline: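 Spheroids grown 14 days in stem cell media on nonadherent hydrogel before screening; cells attached 4 h, then compound exposure 48 h at 37C, 5% CO2. CellTiter-Glo luminescence normalized to DMSO (no inhibition) and no-cell wells (full inhibition).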
compound,measurement,setting,value
NC1CC1c1ccccc1 (stereo not given),Potency,[1],inactive
same,Potency,[2],inactive
same,Potency,[3],inactive
same,Potency,[4],inactive
same,Potency,[5],inactive
same,outcome,[6],inactive
same,Potency,[7],inactive
same,outcome,[8],inactive
same,Potency,[9],inactive
same,Potency,[10],inactive
same,Potency,[11],inactive
same,Potency,[12],inactive
COC(=O)[C@@H](N)CCCN=C(N)N[N+](=O)[O-],Potency,[1],inactive
same,Potency,[2],inactive
same,Potency,[3],inactive
same,Potency,[4],inactive
same,Potency,[5],inactive
same,outcome,[13],inactive
same,outcome,[6],inactive
same,Potency,[7],inactive
same,Potency,[12],inactive
C[C@@H]1[C@H](O)[C@@H](C)C=CC=CCCC=CC=CC=CC=C[C@H](O[C@H]2O[C@@H](C)[C@H](O)[C@@H](N)[C@@H]2O)CC2O[C@](O)(C[C@@H](O)[C@H](O)CC[C@@H](O)C[C@@H](O)C[C@@H](O)CC(=O)O[C@H]1C)C[C@H](O)[C@H]2C(=O)O,Potency,[14],inactive
same,Potency,[1],inactive
same,Potency,[5],inactive
same,Potency,[9],inactive
same,Potency,[10],inactive
same,Potency,[11],inactive
same,Potency,[12],inactive
CCCN1CCC[C@H](c2cccc(O)c2)C1,Potency,[1],inactive
same,Potency,[2],inactive
same,Potency,[3],inactive
same,Potency,[4],inactive
same,Potency,[5],inactive
same,outcome,[6],inactive
same,Potency,[7],inactive
same,outcome,[8],inactive
same,Potency,[9],inactive
same,Potency,[10],inactive
same,Potency,[11],inactive
same,Potency,[12],inactive
COc1ccc2c(c[n+](C)c3c4cc5c(cc4ccc23)OCO5)c1OC,Potency,[15],20.9 µM (active)
same,IC50 (viability decrease),[16],16.6 µM (active)
same,Potency,[17],6.62 µM (active)
same,Potency,[2],13.1 µM (active)
same,Potency,[3],16.9 µM (active)
same,Potency,[4],14.7 µM (active)
same,Potency,[7],inactive
same,outcome,[8],inactive
same,Potency,[12],inactive
O=c1cccc2n1CC1CNC[C@H]2C1,Potency,[14],inactive
same,Potency,[1],inactive
same,Potency,[5],inactive
same,Potency,[9],inactive
same,Potency,[10],27.3 µM (active)
same,Potency,[12],inactive
C=CCON=C(C[C@H]1O[C@@H]2O[C@]3(C)CC[C@@H]4[C@H](C)CC[C@@H]([C@H]1C)[C@@]24OO3)[C@H]1O[C@@H]2O[C@]3(C)CC[C@H]4[C@H](C)CC[C@@H]([C@@H]1C)[C@@]24OO3,Potency,[15],0.0935 µM (active)
same,IC50 (viability decrease),[16],0.0526 µM (active)
same,Potency,[17],0.0662 µM (active)
same,Potency,[1],16600 nM (active)
CC1=NN=C(c2ccc(N)cc2)c2cc3c(cc2C1)OCO3,Potency,[14],inactive
same,Potency,[1],inactive
same,Potency,[2],inactive
same,Potency,[3],inactive
same,Potency,[4],inactive
same,Potency,[5],inactive
same,outcome,[6],inactive
same,Potency,[7],inactive
same,Potency,[9],inactive
same,Potency,[10],inactive
same,Potency,[11],inactive
same,Potency,[12],inactive
CC(C)[C@]12O[C@H]1[C@@H]1O[C@]13[C@]1(O[C@H]1C[C@H]1C4=C(CC[C@@]13C)C(=O)OC4)[C@@H]2O,Potency,[18],23.5 nM (active)
same,Potency,[19],11.8 nM (active)
same,IC50 (viability decrease),[16],0.0066 µM (active)
same,Potency,[1],20.6 nM (active)
c1ccc(CCCN2CCN(CCOC(c3ccccc3)c3ccccc3)CC2)cc1,Potency,[1],18700 nM (active)
same,Potency,[2],26.1 µM (active)
same,Potency,[3],inactive
same,Potency,[4],inactive
same,Potency,[5],inactive
same,outcome,[6],inactive
same,Potency,[7],inactive
same,Potency,[9],inactive
same,Potency,[10],inactive
same,Potency,[11],inactive
same,Potency,[12],inactive
Cc1ccccc1-n1c(Cn2cnc3c(N)ncnc32)nc2cccc(C)c2c1=O,Potency,[15],18.7 µM (active)
same,IC50 (viability decrease),[16],18.7 µM (active)
same,Potency,[17],inactive
same,Potency,[1],590 nM (active)
same,Potency,[9],8.63 µM (active)
same,Potency,[10],1.53 µM (active)
same,Potency,[11],1.93 µM (active)
Oc1ccc2c3c1O[C@H]1c4[nH]c5c(c4C[C@@]4(O)[C@@H](C2)N(CC2CC2)CC[C@]314)C[C@@]1(O)[C@H]2Cc3ccc(O)c4c3[C@@]1(CCN2CC1CC1)[C@H]5O4,Potency,[14],inactive
same,Potency,[1],inactive
same,Potency,[2],inactive
same,Potency,[3],inactive
same,Potency,[4],inactive
same,Potency,[5],inactive
same,Potency,[7],inactive
same,Potency,[9],inactive
same,Potency,[10],inactive
same,Potency,[11],inactive
same,Potency,[12],inactive
CC(O)=C(C#N)C(=O)Nc1cc(Br)ccc1Br,Potency,[14],inactive
same,Potency,[1],inactive
same,Potency,[5],inactive
same,Potency,[9],inactive
same,Potency,[10],inactive
same,Potency,[11],inactive
same,Potency,[12],inactive
CC(C)N(CCNC(=O)CN1CCCC1=O)C(C)C,Potency,[14],inactive
same,Potency,[1],inactive
same,Potency,[5],inactive
same,Potency,[9],inactive
same,Potency,[10],inactive
same,Potency,[11],inactive
same,Potency,[12],inactive
CC(=O)[O][Hg][c]1ccccc1,Potency,[1],259 nM (active)
CC(=O)N(C)c1cccc(-c2ccnc3c(C(=O)c4cccs4)cnn23)c1,Potency,[14],inactive
same,Potency,[5],inactive
same,Potency,[9],inactive
same,Potency,[10],inactive
same,Potency,[12],inactive
CCCN1CCO[C@@H]2c3cc(O)ccc3OC[C@@H]21,Potency,[14],inactive
same,Potency,[1],inactive
same,Potency,[5],inactive
same,Potency,[9],inactive
same,Potency,[10],inactive
same,Potency,[11],inactive
same,Potency,[12],inactive
CC(C)(C)c1cc(C=C(C#N)C#N)cc(Br)c1O,Potency,[14],20.6 µM (active)
same,Potency,[9],inactive
same,Potency,[10],inactive
O=C(O)C(Cl)Cl,Potency,[14],inactive
same,Potency,[1],inactive
same,Potency,[5],inactive
same,Potency,[9],inactive
same,Potency,[10],inactive
same,Potency,[11],inactive
same,Potency,[12],inactive
O=C(N[C@H]1CN2CCC1CC2)c1ccc(Cl)cc1,Potency,[14],inactive
same,Potency,[1],inactive
same,Potency,[2],inactive
same,Potency,[3],inactive
same,Potency,[4],inactive
same,Potency,[5],inactive
same,outcome,[6],inactive
same,Potency,[7],inactive
same,Potency,[9],inactive
same,Potency,[11],inactive
same,Potency,[12],inactive
CC(=O)NCCc1c[nH]c2ccccc12,Potency,[14],inactive
same,Potency,[1],inactive
same,Potency,[2],inactive
same,Potency,[3],inactive
same,Potency,[4],inactive
same,Potency,[5],inactive
same,outcome,[13],inactive
same,outcome,[6],inactive
same,Potency,[7],inactive
same,Potency,[9],inactive
same,Potency,[10],inactive
same,Potency,[11],inactive
same,Potency,[12],inactive
